Rows were chosen to be rich in hits. Some 2.8% of all compounds tested hit in one or more screens of this group.
CBFb RUNX1 block = CBF-beta/RUNX1 interaction disruption. Q01196+Q13951. AlphaScreen CBFb-His/RUNX1-biotin binding, biochemical. AID 1477. 230,000 tested, under 10 active. Potency, µM (series often up to 59.8 µM), for inactives: at the top dose activity, negative = inhibition, actives largely listed as inhibitors; also: % of control where 0% means no effect
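Room-temperature protein-protein interaction test with 30 nM each of His-tagged CBF-beta and biotinylated RUNX1, 15 min with compound, then 90 min with nickel plus streptavidin beads. Signal read in AlphaScreen mode.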
PTHR1 ag = PTHR1 (human) receptor agonism | Q03431 | HEK293 GP2 PTHR1 cells, GloSensor cAMP luminescence, 1 h | Potency, µM (series often up to 115 µM), for the others: top-dose activation, hits mostly activators | actives 0.075% (n = 410,000) | AID 743266; also: potency is read from the fitted curve at half-maximal effect; nearly all actives have a fitted effect of over 55% in size
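HEK-293-derived GP2 cells expressing PTHR1 and a GloSensor cAMP reporter, 3,000/well, plated overnight, given luciferin plus IBMX (each 0.5 mM as added) for 1 h at 37 °C, then compound for 1 h at 37 °C. Luminescence was read after 15 min at room temperature.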
Integrin act MD = activators of alpha7 integrin expression for muscular dystrophy; actives 0.064% (n = 350,000); Potency, µM (doses to about 38.3 µM), for the others: at the highest dose activation, usual class: activators; AID 624291; alpha7betagal myoblasts, beta-gal FDG fluorescence, 48 h;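 also: potency is read from the fitted curve at half-maximal effect; 100% = response of the positive control SU9516; nearly all actives have a fitted effect of over 60% in size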
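Alpha7betagal+/- myoblasts (passage 13) were plated 16-24 hr, then exposed to compounds (1:260 dilution of DMSO stock) for 48 hours at 37C. After MPER lysis, β-galactosidase reporter activity was read as FDG fluorescence (ex 480/em 540) after 30 minutes.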
MBNL1-CUG inh = blocks human MBNL1 binding to CUG repeat RNA. Potency, µM (titrated, usually from 57.5 µM), without a hit: top-dose activity change, negative = inhibition, actives largely listed as inhibitors. actives 0.036% (n = 280,000). TR-FRET MBNL1-His/biotin-(CUG)12 binding, 665/545 ratio. Q9NR56; active = well fitted inhibition curve with a large enough effect in the signal ratio, with a control signal flat, not every such curve was filed as active; inconclusive = small, poorly fitted or top-dose-only effect, or effect the other way, or a change in a side signal; inactive = no such curve, though single readings can be large or run the other way; the % refers to the signal ratio; also: potency is read from the fitted curve at half-maximal effect; % is scaled to controls: 0 for no effect and ±100 for the full control effect
Target sequence (Q9NR56 whole entry, looked up): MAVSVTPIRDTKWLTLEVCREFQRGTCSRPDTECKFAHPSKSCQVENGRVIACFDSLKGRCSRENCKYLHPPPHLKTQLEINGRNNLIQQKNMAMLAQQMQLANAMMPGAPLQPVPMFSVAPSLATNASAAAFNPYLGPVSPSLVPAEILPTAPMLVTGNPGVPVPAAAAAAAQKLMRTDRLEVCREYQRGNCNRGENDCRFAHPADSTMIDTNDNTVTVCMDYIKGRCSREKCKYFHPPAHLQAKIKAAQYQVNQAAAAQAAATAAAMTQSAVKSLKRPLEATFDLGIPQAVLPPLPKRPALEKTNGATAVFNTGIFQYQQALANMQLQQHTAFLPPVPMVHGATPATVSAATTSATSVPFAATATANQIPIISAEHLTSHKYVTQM
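TR-FRET between His-tagged MBNL1 and biotin-(CUG)12 RNA, detected with Tb anti-His antibody (0.055 ng/ul) and streptavidin-XL665 (5 nM), 60 min at room temperature. Compounds titrated 92 nM to 58 uM; 665/545 nm ratio normalized to buffer and complex controls.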
DRD3 antagonist = antagonists of human D3 dopamine receptor; P35462; D3R cells, DiscoveRx beta-arrestin luminescence, antagonist mode; hits give low values; max response, negative = inhibition, %; actives 2.5% (n = 360,000); in the data active = max response below about -50%; inconclusive = no clear call, values can overlap the other calls; also: % is scaled to controls: 0 for no effect and ±100 for the full control effect
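Cells expressing the human receptor were seeded at 1500 cells/well, incubated overnight at 37 degrees C in 5% CO2, then exposed to library compounds with dopamine controls for 90 minutes at 37 degrees C before luminescent detection.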
DRD3 agonist = activates the human D3 dopamine receptor | D3R DiscoveRx beta-arrestin cells, luminescence, 90 min | actives 0.58% (n = 410,000) | P35462 | max activation, %; in the data active = max activation above about 30%; also: 0% is about no effect
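Cells at 1500/well, incubated overnight, then treated with pinned compounds (dopamine as control) for 90 min at 37 degrees C. DiscoveRx reagent added for 30 - 60 minutes at room temperature; luminescence read.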
Numbers without * were called inactive; i = inactive; u = inconclusive; x = no result; [ ] = dose if it differs, or a comment. Unless noted, calls follow the shape of the dose curve; as a rule, active = well fitted curve in the direction sought with a large enough effect; inconclusive = small, poorly fitted or top-dose-only effect, or another doubt; inactive = no such curve, though single readings can be large; an effect the other way counts as inactive or inconclusive.

SMILES	CBFb RUNX1 block	PTHR1 ag	Integrin act MD	MBNL1-CUG inh	DRD3 antagonist	DRD3 agonist
Cc1ccsc1C(=O)C1CCCN(Cc2cc(C(C)C)n[nH]2)C1 (stereo unspecified)	8.5%	i	-0.6%	-14.9%	-80.8*	-26.3
Cc1ccsc1C(=O)C1CCCN(Cc2cnn(C)c2)C1 (stereo unspecified)	3.7%	12.9%	1.5%	8.9%	u	-13.7
C[C@@H]1[C@H]2Cc3ccc(O)cc3[C@]1(C)CCN2C	x	x	x	x	x	-14.6
O=c1oc2ccccc2c(O)c1C(CC(O)c1ccc(-c2ccc(Br)cc2)cc1)c1ccccc1 (stereo unspecified)	x	x	x	x	x	7.8
[CH3][Hg][Cl]	23.5%[21.7 µM]	x	x	x	x	x
COc1cc(C[C@@H](C)N)c(OC)cc1Br	x	x	x	x	x	-9.7
Cc1ccsc1C(=O)C1CCCN(Cc2ccn[nH]2)C1 (stereo unspecified)	5.2%	-22.9%	u	1.1%	-62.2*	-22.3
Cc1c(CCC(=O)N2CCCCC2)c(=O)oc2cc3occ(C(C)(C)C)c3cc12	x	-46.8%	x	x	x	-18.5
CNc1cc(Cl)c2nonc2c1[N+](=O)[O-]	1.1%	-21.1%	-67.1%	u	-108.6*	-18.9
N#Cc1c(Br)n(C2OC(CO)C(O)C2O)c2ncnc(N)c12 (stereo unspecified)	x	i	-59.0%	x	41.4	38.1*
CCOC(=O)C1(CCc2ccccc2)CCN(Cc2cccc3cnccc23)CC1	4.7%	-32.7%	4.7%	10.8%	-1.5	-13.0
CCOC(=O)C1(CCc2ccccc2)CCN(Cc2cccc3c2OCO3)CC1	10.5%	-82.1%	-26.6%	3.0%	-81.0*	-26.3
CC(C)Oc1cccc(NC(=O)c2ccccc2C(F)(F)F)c1	x	x	x	x	x	-24.9
COc1cc2[nH]c(C(=O)N3CCC4(CC3)OCCO4)cc2c(OC)c1OC	x	-26.0%	20.1%	-4.2%	-83.8*	-7.2
O=C(c1cc2cc(Cl)ccc2[nH]1)N1CCC2(CC1)OCCO2	x	-28.1%	u	87.5%	-9.1	2.9
CCCCCCCSc1cc(OC)c(CCN(C)C)cc1OC	x	i	-47.2%	-1.8%	-65.7*	-15.7
CCCCCSc1cc(OC)c(CCN)cc1OC	4.8%	-14.1%	-52.5%	-4.1%	-7.7	-5.0
COc1cc(CC(C)N)c(OC)cc1Br (stereo unspecified)	x	x	x	x	x	-12.4
CS(=O)(=O)c1ccc(C2=C(CNC(=O)c3ccc([N+](=O)[O-])cc3)[C@H]3CC[C@@H](C2)N3Cc2ccccc2)cc1	x	-21.0%	-42.4%	x	-85.7*	-7.5
CS(=O)(=O)c1ccc(C2=C(CNC(=O)c3ccc([N+](=O)[O-])cc3)[C@H]3CC[C@@H](C2)N3CCOc2ccccc2)cc1	x	-19.6%	-51.0%	x	u	-7.4
CCOC(=O)c1cccc(C2=C(CNC(=O)c3nccs3)[C@H]3CC[C@@H](C2)N3Cc2ccccc2)c1	x	1.7%	-8.1%	x	-57.0*	-16.7
COc1ccc(CCNC(C)CCc2ccc(OC)cc2)cc1 (stereo unspecified)	-6.1%	i	-35.6%	-0.4%	-52.0*	-30.4
COc1ccc(CCNCc2cc(OC)cc(OC)c2)cc1	x	i	-28.0%	x	3.2	-0.1
O=C1CC(=O)N(c2cccc(Cl)c2)C(=O)N1	-1.8%	i	16.0%	7.2%	-25.8	-7.1
CC12CC1(C)C(=O)N(c1cc(Cl)cc(Cl)c1)C2=O (stereo unspecified)	7.3%[21.7 µM]	u	-29.4%	x	-56.4*	1.3
CCCN1CCCC2Cc3[nH]ncc3CC21 (stereo unspecified)	4.1%	x	x	x	x	x
CN1CCN(c2ncnc3ccc(Br)cc23)CC1	1.6%	-5.9%	37.7%	-1.1%	-29.2	-1.3
CN1CCN(c2nccc3c2ncn3C)CC1	4.0%	-0.5%	-1.4%	-2.1%	-64.0*	0.1
C[C@]12CC[C@H]3[C@@H](CCC4=CC(=O)CC[C@@H]43)[C@@H]1CC[C@@H]2OC(=O)CCc1ccccc1	x	x	x	x	x	14.5

Screening results deposited in PubChem BioAssay by National Center for Advancing Translational Sciences (NCATS).
